Measured values from PubChem BioAssay (Tox21).
Results filed as inconclusive are left out. Entries that show only a call come without a potency. Calls of active or inactive are those of the source. Calls come from the whole dose curve.

The compounds below were run against Thyrotropin receptor (Homo sapiens) (UniProt P16473) (assay: qHTS assay to identify small molecule agonists of the thyroid stimulating hormone receptor (TSHR) signaling pathway (AID 1224843; note: nearly all actives have a fitted effect of over 45% in size)). Conditions: TSHR-HEK293 cells, cAMP HTRF, agonist mode, 30 min; series mostly up to 92.4 µM.
Excerpt: National Center for Advancing Translational Sciences [NCATS]
NIH Chemical Genomics Center [NCGC]
U.S. Environmental Protection Agency [EPA]
National Institutes of Environmental Health Sciences [NIEHS]
National Toxicology Program [NTP]
U.S. Food and Drug Administration [FDA]
TSHR is the receptor for thyrotropin (thyroid stimulating hormone or TSH), a member of the glycoprotein hormone family. TSH is released by the anterior pituitary gland and is the main regulator of thyroid gland growth and development. Upon binding circulating thyrotropin, a G-protein signal cascade activates adenylyl cyclase and […] cAMP concentration is increased. cAMP is a key second messenger involved extensively in cellular signal transduction pathways associated with the majority of G-protein coupled receptors (GPCRs). The activation of these GPCRs by neurotransmitters, lipids, nucleotides, peptides and hormones results in the activation or the inhibition of plasma membrane-bound adenylate cyclase through heterotrimeric G-proteins. A cell-based TSHR assay was used to screen the Tox21 10K library for compounds that can modulate TSHR in agonist mode.
Tox21 Assay Protocol Summary:
TSHR-Hek293 cells were dispensed at 800 cells/4uL/well in 1536-well white plates using a Multidrop dispenser. […] The plates were incubated at room temperature for 30 min. 2.5 ul/well of cAMP-d2 and 2.5ul/well of anti-cAMP-cryptate was added respectively into the assay plates using a Flying Reagent Dispenser. After 1 hr incubation at room temperature, the fluorescence intensity in the plates was measured using an Envision plate reader. Each test compound was measured at 15 concentrations and in triplicates.
Potency is the fitted concentration of half-maximal effect.

Chain of Thyrotropin receptor (Homo sapiens) (P16473 whole entry, looked up): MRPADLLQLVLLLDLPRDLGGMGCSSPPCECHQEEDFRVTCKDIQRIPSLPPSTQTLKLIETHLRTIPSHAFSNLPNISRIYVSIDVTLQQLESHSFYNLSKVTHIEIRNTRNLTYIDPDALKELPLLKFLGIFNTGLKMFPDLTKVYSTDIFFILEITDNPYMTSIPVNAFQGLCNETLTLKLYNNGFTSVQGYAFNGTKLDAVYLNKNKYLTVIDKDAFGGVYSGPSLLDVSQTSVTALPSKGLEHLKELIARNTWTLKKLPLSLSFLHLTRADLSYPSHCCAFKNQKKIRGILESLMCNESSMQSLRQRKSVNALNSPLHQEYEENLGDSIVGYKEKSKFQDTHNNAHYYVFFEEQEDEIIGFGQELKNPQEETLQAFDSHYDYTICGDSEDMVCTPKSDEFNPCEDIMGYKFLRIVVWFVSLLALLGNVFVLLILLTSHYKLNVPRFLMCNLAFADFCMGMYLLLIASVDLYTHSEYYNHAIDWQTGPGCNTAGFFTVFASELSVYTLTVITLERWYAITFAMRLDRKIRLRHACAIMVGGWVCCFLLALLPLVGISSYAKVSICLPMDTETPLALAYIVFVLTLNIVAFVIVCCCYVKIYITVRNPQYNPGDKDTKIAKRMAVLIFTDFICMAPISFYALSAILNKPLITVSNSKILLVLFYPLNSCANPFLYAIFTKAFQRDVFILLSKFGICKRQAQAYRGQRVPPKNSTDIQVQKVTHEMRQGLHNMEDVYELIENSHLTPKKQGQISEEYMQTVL

| Compound | Potency |
| --- | --- |
| N#Cc1ccc(Cl)cc1 | inactive |
| CCCCN=C=O | inactive |
| CCOc1nc(F)cc2nc(S(=O)(=O)Nc3c(Cl)cccc3Cl)nn12 | inactive |
| C=CCCl | inactive |
| CCOP(O)OCC | inactive |
| O=S1OC[C@@H]2[C@H](CO1)[C@]1(Cl)C(Cl)=C(Cl)[C@@]2(Cl)C1(Cl)Cl (stereo not given in full) | 10.9 µM (active) |
| Clc1cc(Cl)c(Cl)c(Cl)c1 | inactive |
| CC(C)=CCOc1c2occc2cc2ccc(=O)oc12 | inactive |
| Clc1ccc(C(OCCN2CCCCC2)c2ccccc2)cc1 (stereo not given) | inactive |
| Clc1ccc(C2(Cn3cncn3)CC(Br)CO2)c(Cl)c1 (stereo not given) | inactive |
| CCCCC(CC)COP(=O)(Oc1ccccc1)Oc1ccccc1 (stereo not given) | 27.3 µM (active) |
| COC(C)(C)CCC[C@H](C)C/C=C/C(C)=C/C(=O)OC(C)C | inactive |
| C=CC(=O)OCCCCO | inactive |
| CCOC(=O)[C@]1(c2ccccc2)Oc2ccccc2[C@@H]1N | inactive |
| NC(=O)C(Cl)(Cl)Cl | inactive |
| CNP(=O)(OC)Oc1ccc(C(C)(C)C)cc1Cl (stereo not given) | inactive |
| CCCCc1c(C)nc(NCC)nc1OS(=O)(=O)N(C)C | inactive |
| CC(C)N(CCC(C(N)=O)(c1ccccc1)c1ccccn1)C(C)C (stereo not given) | inactive |
| CCCC(Cn1cncn1)c1ccc(Cl)cc1Cl (stereo not given) | inactive |
| CC(Cl)Cl | inactive |

| Compound | Potency |
| --- | --- |
| CCCN(CC1CC1)c1c([N+](=O)[O-])cc(C(F)(F)F)cc1[N+](=O)[O-] | 6.86 µM (active) |
| CC(=O)[C@H]1CC[C@H]2[C@@H]3CC[C@H]4C[C@](C)(O)CC[C@]4(C)[C@H]3CC[C@]12C | inactive |
| COC1=CC(=O)O[C@@H](CCc2ccccc2)C1 | inactive |
| Sc1ccccc1Cl | inactive |
| Cc1cc(=O)[nH]o1 | inactive |
| C=COC(C)=O | inactive |
| COc1nn(C(=O)NS(=O)(=O)c2ccccc2OC(F)(F)F)c(=O)n1C | inactive |
| CCCN(CCCl)c1c([N+](=O)[O-])cc(C(F)(F)F)cc1[N+](=O)[O-] | 1.93 µM (active) |
| CC[C@H]1C[C@H]2[C@@H]3CCC4=CC(=O)CC[C@@H]4[C@H]3CC[C@]2(C)[C@H]1O | inactive |
| NS(=O)(=O)C(F)(F)C(F)(F)C(F)(F)C(F)(F)C(F)(F)C(F)(F)C(F)(F)C(F)(F)F | inactive |
| N#CCC#N | inactive |
| CCOP(=O)(OCC)SCCSCC | inactive |
| Nc1ccc([N+](=O)[O-])cc1[N+](=O)[O-] | inactive |
| NNC(=O)c1cccnc1 | inactive |
| CCOS(C)(=O)=O | inactive |
| O=Cc1ccc2c(c1)OCO2 | inactive |
| CC1Sc2c(C(=O)O)c(=O)c3cc(F)c(N4CCNCC4)cc3n21 (stereo not given) | inactive |
| Cn1sc(Cl)cc1=O | inactive |
| O=C(O)CC(Cl)C(=O)O (stereo not given) | inactive |
| O=C(CBr)Nc1ccc(Cl)cc1C(=O)c1ccccc1F | inactive |
